Pol iota inh: inhibitors of human DNA polymerase iota; 1% of 390,000 active; Pol iota fluorescent replication assay, 10 min; Potency, µM (highest dose often 115 µM), without a hit: at the highest dose activity, negative = inhibition, most hits filed as inhibitors; Q9UNA4; further: potency means the concentration at half of the fitted maximal effect
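Fluorescent replication assay read twice, at 0 min and 10 min after adding 50 nM (final) substrate. Enzyme (10 nM) and compounds were first incubated 15 min at room temperature; enzyme-free buffer wells were negative controls.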
POLK inh: blocks human DNA polymerase kappa activity. Q9UBT6. purified Pol kappa, fluorescent DNA synthesis assay, 10 min. Potency, µM (series often up to 107 µM), for inactives: top-dose activity, negative = inhibition, actives largely listed as inhibitors. 0.53% of 400,000 active. AID 588579; further: potency means the concentration at half of the fitted maximal effect; on the % scale 0 is the no-effect control and ±100 the full control effect
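Readout: fluorescence, taken kinetically at 0 and 10 min. Conditions: 10 nM Pol kappa, 15 min RT compound preincubation, 50 nM substrate final. Controls: enzyme-free buffer wells.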
PI5P4Ka inh: PI5P4K alpha (human) kinase inhibition. P48426. PI5P4Kalpha enzyme, ADP-Glo luminescence, 60 min; hits give low values. max response, %. 1.2% of 330,000 active. AID 652105; active means max response of -50% or lower; inconclusive means between -30% and -50%; inactive means -30% or higher; further: value at the top dose of about 77 µM; on the % scale 0 is the no-effect control and ±100 the full control effect
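Compounds were pin-transferred onto PI5P4Kalpha and substrate in HEPES pH 7.4 buffer with EGTA, CHAPS and 5% DMSO. ATP (5 microM final) started the reaction, which ran 60 minutes at room temperature before ADP-Glo detection.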
POLH inh: DNA polymerase eta (human) inhibition; Q9Y253; recombinant Pol eta, fluorescent DNA replication assay; Potency, µM (top dose mostly 114 µM), inactives show top-dose activity change, negative = inhibition, most hits filed as inhibitors; 1.2% of 390,000 active; AID 588591; further: potency means the concentration at half of the fitted maximal effect; on the % scale 0 is the no-effect control and ±100 the full control effect
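Pol eta (10 nM) was preincubated with compounds for 15 min at room temperature, after which fluorescent replication substrate (50 nM final) was added to start the reaction. Fluorescence was read kinetically at 0 and 10 min.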
POLB inh: DNA polymerase beta (human) inhibition. P06746. Pol beta primer extension/strand displacement, fluorescence kinetic. Potency, µM (titrated, usually from 114 µM), inactives show top-dose activity change, negative = inhibition, hits mostly inhibitors. 1.3% of 340,000 active. AID 485314; further: potency means the concentration at half of the fitted maximal effect; on the % scale 0 is the no-effect control and ±100 the full control effect
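Enzyme-only controls used 10 nM Pol beta; buffer lacking enzyme served as negative control. Compound preincubated 15 min, then 50 nM substrate added; 0 and 10 min reads at room temperature.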
WRN inhibitor: inhibitors of human WRN helicase; Q14191; WRN helicase unwinding, fluorescent forked duplex, kinetic; Potency, µM (top dose mostly 114 µM), for the others: top-dose activity change, negative = inhibition, usual class: inhibitors; 0.46% of 360,000 active; AID 651768; further: potency means the concentration at half of the fitted maximal effect; on the % scale 0 is the no-effect control and ±100 the full control effect; nearly all actives have a fitted effect of over 55% in size
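WRN at 20 nM final preincubated with compound 15 min at room temperature; reaction started with 100 nM fluorophore/quencher forked duplex oligonucleotide and 2 mM ATP final. Unwinding followed kinetically by red fluorescence (ex 525, em 598 nm).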
* marks the source's active call; other numbers are inactive results; ? = inconclusive; · = no result shown; ! = repeats disagree; [ ] = another dose, or the depositor's remark. The list is not random: actives were taken first. Their share in the collection is about 2.8%. Unless noted, the call rests on the fitted dose curve; in most records, active means well fitted curve in the direction sought with a large enough effect; inconclusive means small, poorly fitted or top-dose-only effect, or another doubt; inactive means no such curve, though single readings can be large; an effect the other way counts as inactive or inconclusive.

SMILES	Pol iota inh	POLK inh	PI5P4Ka inh	POLH inh	POLB inh	WRN inhibitor
Cc1ccc(C)c(N2CCN(C(=O)c3cc4c(=O)n(Cc5cccnc5)ccc4nc3C)CC2)c1	42%	16%	·	-17%	1%	·
O=C(O)CCc1ccc(-c2ccccc2)n1Cc1ccco1	?	?	?	16µM*	-2%	?
Cc1cc(=O)oc2c(C)c(OC(C)C(=O)NC(Cc3c[nH]c4ccc(O)cc34)C(=O)O)ccc12 (centres undefined)	?	-10%	1	-1%	-16%	-8%
O=[N+]([O-])c1ccc(/C=N/N=C/c2ccc([N+](=O)[O-])o2)o1	22µM*	?	-14	?	-26%	-17%
O=C(COC(=O)c1ccc2ncsc2c1)Nc1ncc(Cl)cc1Cl	?	-6%	-19	8.9µM*	0%	-29%
CCn1c(CSc2nccn2C)nc2cc(C(=O)O)ccc21	?	-3%	6	?	-16%	79µM*
Cc1c(Cl)cccc1NC(=O)c1cnc2sc(N3CCCC3)nn2c1=O	12%	-19%	·	-12%	3%	·
O=C(Nc1cc(Br)c(O)c(Br)c1)c1cccc(NC(=O)c2ccco2)c1	-8%	-13%	-30	?	?	-17%
CN(C)c1ccc(C=C2SC(=S)NC2=O)cc1	?	-22%	-14	?	·	?
COc1ccc(C2C(C(C)=O)=C(C)N=c3s/c(=C\c4ccco4)c(=O)n32)c(OC)c1 (centres undefined)	?	-32%	-1	2%	35µM*	-12%
CCn1nnc2sc3c(c2c1=O)CCC(C)C3 (centres undefined)	10%	-10%	2	-9%	40%	0%
COc1ccc(CNC(=O)CSc2ccsc2[N+](=O)[O-])cc1	?	?	-50*	50µM*	-2%	-11%
COC(=O)c1ccc(COc2ccccc2/C=C(\C#N)C(=O)NC(C)C)cc1	165%	-12%	-11	-3%	1%	2%
Cc1ccc(S(=O)(=O)SC/C=C/CSS(=O)(=O)c2ccc(C)cc2)cc1	6%	-3%	-85*	-2%	·	?
Cc1c(Cl)cccc1NC(=O)CCS(=O)(=O)c1ccc(Br)s1	-16%	?	·	-7%	50µM*	·
CCn1cc2nc(SCC(=O)Nc3ccccc3C(F)(F)F)n(Cc3ccc(C)cc3)c(=O)c2n1	45µM*	?	·	-20%	10µM*	·
CCc1nnc(N/N=C/c2ccc(N3CCC(C)CC3)c([N+](=O)[O-])c2)n1N	8.9µM*	-25%	-1	-14%	0%	-1%[11.6 µM]
Cc1nc2scc(C)n2c(=O)c1S(=O)(=O)Nc1ccc(N2CCN(S(C)(=O)=O)CC2)cc1	50µM*	-11%	-5	?	?	-13%
C/C(N)=C(/C#N)C(=O)CSc1nnc(COc2ccccc2Cl)o1	89µM*	-8%	?	?	40µM*	-4%[11.6 µM]
COc1ccc(/C=N/NC(=O)c2ccc(Cl)c(S(N)(=O)=O)c2)cc1OCC(N)=O	-19%	79µM*	0	-3%	-25%	-22%
CCn1c(CN2CCOCC2)nc2cc(NC(=O)c3ccccc3[N+](=O)[O-])ccc21	-9%	-2%	·	4%	7%	·
Cc1nc2ccc([N+](=O)[O-])cc2c(=O)n1Cc1cccc(Br)c1	20%	-10%	-4	-3%	79µM*	6%
COc1ccc(-c2cn3nc(N4CCC(C(=O)NCc5ccccc5F)CC4)sc3n2)cc1	7%	-4%	·	-4%	16%	·
Cc1ccc(C)c(OCC(=O)Nc2nonc2NC(=O)COc2cc(C)ccc2C)c1	?	-7%	·	-11%	-25%	-9%
CCc1ccc(CNC(=O)C2CCN(C(=O)N3CC(CC)Oc4ccc(C)cc43)CC2)cc1 (centres undefined)	35%	-2%	·	-7%	4%	·
SMILES	Pol iota inh	POLK inh	PI5P4Ka inh	POLH inh	POLB inh	WRN inhibitor
O=C(Cn1sc2ccccc2c1=O)Nc1ccccc1	·	·	-82*	-8%	·	10%
O=C(CSc1nnc(NC(=O)C2CC(=O)N(c3ccccc3)C2)s1)NCc1ccco1 (centres undefined)	50µM*	?	?	?	89µM*	-21%
Cn1c(=O)c2c(nc(Br)n2CCCc2ccccc2)n(C)c1=O	12%	0%	1	-4%	31%	-24%
CCc1ccccc1NC(=O)CNC(=O)c1ccc(OCc2cn3ccccc3n2)cc1	45µM*	-28%	-8	-20%	·	-21%
CCN(CC)c1ccc(C(=O)NCc2ccc3c(c2)CCN3C(=O)c2ccc(F)cc2)cc1	20%	-12%[60.1 µM]	·	79µM*	3%	·
O=C1C(=Cc2ccccc2O)SC(=S)N1CCCN1CCOCC1	·	·	-69*	-16%	·	-4%
COc1ccc(S(=O)(=O)N2CCOCC2)cc1NC(=O)COC(=O)c1[nH]c(C)c(C(C)=O)c1C	-20%	-21%	-1	2%	·	-24%
COc1ccc(-n2cc(C(=O)Nc3ccccc3C#N)c3ccccc3c2=O)cc1	5%	-4%	·	-17%	12%	·
Cc1nc2scc(-c3ccc(C(C)(C)C)cc3)c2c(=O)n1N	?	-25%	-20	89µM*	2%	-9%[57.1 µM]
CCOC(=O)c1ccc(NC(=O)Cn2ncc(Cl)c(Cl)c2=O)cc1	28µM*	-13%	-72*	?	2%	-20%[57.1 µM]
O=C1CSC(=S)N1N=Cc1ccc2c(c1)OCO2	?	-9%	-51*	4%	·	?

Bioassay records: PubChem BioAssay, National Center for Advancing Translational Sciences (NCATS)
